NadD inh – NadD (S. aureus) enzyme inhibition; purified NadD enzyme, colorimetric absorbance read-out; inhibition, % at 20 µM; actives 0.78% (n = 360,000); AID 602399; in the data active means inhibition above about 26%
MPTP block – permeability transition pore inhibition. isolated mouse mitochondria, Ca2+ swelling absorbance, 30 min. inhibition, % at 10 µM. actives 1.4% (n = 360,000);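 active means inhibition of 50% or more, scaled per plate between neutral and stimulator controls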
aDG glyco act – alpha-DG glycosylation activation | Pro5-aDG cells, alpha-DG glycosylation AlphaScreen (IIH6); 0% Pro5, 100% B10-LARGE cell signal | activation, % at 10 µM | actives 0.22% (n = 360,000);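 active means activation of at least 8% versus controls, or a plate z-score of at least 8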;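 further: Pro5 are CHO cells carrying HIG-tagged alpha-DG that lacks glycosylation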
H9c2 TAG inh – reduces triacylglycerol accumulation in H9c2 cells | Nile Red lipid (TAG) fluorescence; cells loaded with 200 µM oleic acid | inhibition, % at 12.5 µM | actives 0.66% (n = 230,000) | AID 651582;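 active means pattern-corrected inhibition of lipid staining of at least 50% with the nuclear-stain viability signal not falling by more than 50%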
TAG conf – confirmation of triacylglycerol accumulation inhibitors; shares compounds with H9c2 TAG inh; H9c2 lipid accumulation, Nile Red fluorescence; cells loaded with 200 µM oleic acid; inhibition, % at 12.5 µM; actives 71% (n = 990);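 active means mean inhibition across replicates of 40% or more; inactive means mean inhibition below 40%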
Large screens that a line does not name were inactive (follow-up assays come after a bar, where shown); ! = repeats disagree. Most compounds without a hit are left out; they make up all but 2.7% or so of the library.

O=S(=O)(c1cc(F)ccc1F)N1CCN(C2CCCCC2)CC1	none
Cc1ccc(Oc2ccc(S(=O)(=O)N3CCOCC3)cc2C(N)=O)c(-n2nc3ccccc3n2)c1	H9c2 TAG inh 50 | TAG conf 46
C[C@@H]1CN([C@H](C)CO)C(=O)c2cccc(NC(=O)Nc3ccc(C(F)(F)F)cc3)c2O[C@H]1CN(C)S(=O)(=O)c1cccs1	H9c2 TAG inh 71 | TAG conf 63
COc1cc(NC(=O)c2nccnc2N)cc(C(=O)Nc2cccc(C(F)(F)F)c2)c1	H9c2 TAG inh 61! | TAG conf inactive
O=C(Nc1cccc2ncccc12)c1ccc(Cl)cc1	H9c2 TAG inh 71 | TAG conf 75
NC(=O)CC[C@H](NC(=O)c1ccc(F)cc1)C(=O)N1CCN(Cc2ccc3c(c2)OCO3)CC1	none
CC(O)(c1cccnc1)c1nc(-c2ccc3ccccc3c2)cs1 (configuration not stated)	none
c1ccc(C2Nc3ccccc3-c3nc4ccccc4n32)nc1 (configuration not stated)	H9c2 TAG inh 55 | TAG conf inactive
O=C(Nc1cccc(S(=O)(=O)NC2=NCCCCC2)c1)c1cc(-c2ccncc2)nc2ccccc12	none
O=C(Nc1ccccc1N1CCOCC1)c1cc2c(s1)CCCCC2	none
CCOC(=O)NC1CCc2cc(OC)c(OC)c(OC)c2-c2ccc(SC)c(=O)cc21 (configuration not stated)	none
CCC(C)Nc1nc(-c2cccc(OC)c2O)nc2ccccc12 (configuration not stated)	H9c2 TAG inh 57 | TAG conf 44
O=C1CC2(CCN(C(=O)COc3ccc(Cl)cc3)CC2)Oc2ccccc21	none
N#CCC(=O)N/N=C/c1cn(Cc2ccc(Cl)c(Cl)c2)c2ccccc12	H9c2 TAG inh 73 | TAG conf 58
Cc1ccc(S(=O)(=O)CCC(=O)Nc2nnc(-c3cccs3)o2)cc1	none
C[C@H](CO)N1C[C@H](C)[C@@H](CN(C)Cc2ccc(-c3ccccc3)cc2)Oc2c(NC(=O)Cc3ccccc3)cccc2C1=O	H9c2 TAG inh 50 | TAG conf 59
CCCCCC(=C/c1ccccc1)/C=N/Nc1ccc(S(=O)(=O)N2CCOCC2)cc1[N+](=O)[O-]	H9c2 TAG inh 83 | TAG conf 81
O=C(Nc1ccc(/C=C/c2nc3ccccc3o2)cc1)c1c(F)cccc1F	H9c2 TAG inh 54 | TAG conf 55
CCOC(=O)c1cnn(-c2nc(-c3ccccc3)nc3c2COC(C)(C)C3)c1N	H9c2 TAG inh 54 | TAG conf inactive
COc1ccc(NC(=O)Cn2c(-c3ccccc3)cn(-c3ccc(C)cc3)c2=O)cc1	H9c2 TAG inh 56 | TAG conf inactive
COc1ccc(C(=O)N2[C@@H](C(C)C)COc3cc(Br)ccc3S2(=O)=O)cc1	none
Nc1ccccc1Nc1cccc(C(F)(F)F)c1	H9c2 TAG inh 68 | TAG conf 74
COC(=O)c1ccc(/C=C/c2c(-c3ccsc3)oc3ccc(N4CCOCC4)cc23)cc1	H9c2 TAG inh 60 | TAG conf 54
C[C@H](O)C#Cc1ccc2c(c1)O[C@@H](CN(C)Cc1ccc(-c3ccccc3)cc1)[C@H](C)CN([C@@H](C)CO)S2(=O)=O	H9c2 TAG inh 64 | TAG conf 66
CCOC(=O)C1=CCN(S(=O)(=O)c2ccccc2C)C1c1cccc(Br)c1 (configuration not stated)	none (no result: H9c2 TAG inh)
O=C(CNC(=O)c1ccccc1F)Nc1ccccc1C(F)(F)F	none
O=C(COC(=O)C1=COCCO1)NCc1ccc(Cl)cc1Cl	H9c2 TAG inh 66 | TAG conf inactive
O=C(Nc1cccc(S(=O)(=O)Nc2ccccc2F)c1)c1ccc2ccccc2n1	none
CCN(CC(=O)Nc1c(F)cccc1F)C(=O)c1ccc(OC)c(S(=O)(=O)NC2CCCC2)c1	none
COc1ccc(-c2c(-c3ccsc3)oc3ccc(N4CCOCC4)cc23)cn1	none
CC1(c2ccc3ccccc3c2)NC(=O)N(CC(=O)N2CCN(Cc3ccccc3)CC2)C1=O (configuration not stated)	none
COc1ccc(-c2noc(CCCC(=O)N3CCN(c4cc(C)ccc4C)CC3)n2)cc1	none
CN(C)Cc1c(C(=O)N/N=C/c2cccc(OCc3ccc(F)cc3)c2)nnn1-c1nonc1N	none (no result: H9c2 TAG inh)
O=C(Cc1n[nH]c(=O)c2ccccc12)OCC(=O)c1ccc2c(c1)OCCO2	H9c2 TAG inh 81 | TAG conf 56
Cc1ccc(CN(C(=O)c2csnn2)C(C(=O)NC2CCCC2)c2ccc(C)o2)cc1 (configuration not stated)	H9c2 TAG inh 51 | TAG conf 42
C#CCN(C[C@H]1[C@H](OC(=O)NCC2CCCCC2)[C@H](OC(=O)NCC2CCCCC2)C[C@@H](C(=O)OC)[C@H]1C(=O)OC)S(=O)(=O)c1ccc(C)cc1	H9c2 TAG inh 82 | TAG conf 89
CSc1nc(=S)c2[nH]c(=S)[nH]c2[nH]1	none (no result: H9c2 TAG inh)
COC(=O)[C@@]12C[C@@H](CC(=O)N3CCCC3)C(=O)N(Cc3ccc4c(c3)OCO4)C1=CCC(C)(C)C2	none (no result: NadD inh, H9c2 TAG inh)
COc1cc(NC(=O)c2nccn2C)cc(C(=O)Nc2cccc(C(F)(F)F)c2)c1	H9c2 TAG inh 107 | TAG conf inactive
O=C(C(=O)N(Cc1ccccc1)Cc1ccccc1)c1c(-c2ccccc2)[nH]c2ccccc12	none
O=C(Cc1ccccc1)Nc1nc(-c2cccs2)cs1	H9c2 TAG inh 62 | TAG conf inactive
CCOC(=O)C1=C(C)N(C[C@@H]2CC[C@@H](Cc3ccc(-c4ccccc4)cc3)O2)C(=O)NC1c1cccc2ccccc12 (some centres not stated)	H9c2 TAG inh 78 | TAG conf 78
C/C=C1\NC(=O)[C@H](CC(N)=O)N(C)C(=O)C([C@@H](C)O)NC(=O)C(CCCc2ccc(OC)cc2)NC(=O)[C@H](C(C)C)NC(=O)/C(=C\C)NC(=O)[C@H](O)[C@@H](C[C@@H](O)CCCCCCC)NC(=O)[C@H](C)NC(=O)CN(C)C(=O)[C@H](CCC(N)=O)NC1=O (some centres not stated)	none
Nc1ccc(C#Cc2c(-c3ccsc3)oc3ccc(N4CCOCC4)cc23)cc1	H9c2 TAG inh 51 | TAG conf 53
FC(F)(F)c1cccc(NC(=S)N2CCN(c3ccccn3)CC2)c1	none
COc1ccc(NC(=O)Nc2ccc3c(c2)N(C)C(=O)CS3)cc1OC	none
Oc1ccc(/C=N/Nc2ccnc3cc(Cl)ccc23)cc1O	none
CCOCC(=O)NC1CCc2cc(OC)c(OC)c(OC)c2-c2ccc(SC)c(=O)cc21 (configuration not stated)	H9c2 TAG inh 54 | TAG conf inactive
CCCC(=O)Nc1nc2nc(-c3ccccc3)cc(-c3ccccc3)n2n1	H9c2 TAG inh 52 | TAG conf inactive
CC(C)C[C@H]1C(=O)N2CCC[C@H]2[C@]2(O)O[C@](NC(=O)C3C=C4c5cccc6[nH]c(Br)c(c56)C[C@H]4N(C)C3)(C(C)C)C(=O)N12 (some centres not stated)	H9c2 TAG inh 56 | TAG conf 92
C/C(=N\Nc1cc(N2CCOCC2)nc(C)n1)c1ccc(F)cc1	H9c2 TAG inh 52 | TAG conf inactive
CCOc1ccc(NS(=O)(=O)c2ccc3c(c2)n(C)c(=O)n3C)cc1	none (no result: H9c2 TAG inh)

Screening results: PubChem, Sanford-Burnham Center for Chemical Genomics
